Assay results taken from the supplement of paper PMC12669032.
Unmarked numbers belong to inactive results.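 The calls were made as follows: active = AUC reduced over 20% with Padj below 0.05 in at least 2 of 3 replicates; inactive = otherwise.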

System: Bacteroides stercoris
Test: growth AUC relative to DMSO control (median of replicates) (fraction); higher = more growth (less inhibition), active = hit call of the paper
Conditions: 20 µM; 24 h
Procedure, shortened: (§1)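 Gut bacterial monocultures were grown anaerobically at 37 °C in mGAM from a starting OD600 of 0.05 with 20 µM compound (1% DMSO), in round-bottom 96-well plates under pierced gas-permeable seals, and OD600 was read hourly for 24 h. With the minimum OD set to 0, area under the growth curve was normalised to the plate median of solvent-only wells, or to row and column medians on the industrial chemical plate. Each value is the median of three biological replicates grown on separate days.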

SMILES | growth AUC
CCCCC(CC)COC(=O)COc1ccc(Cl)cc1C (stereo not given) | 0.983
c1ccc(CNc2ncnc3nc[nH]c23)cc1 | 0.995
CON=C(Cc1cccnc1)c1ccc(Cl)cc1Cl | 1.28
COC(=O)Cc1cccc2ccccc12 | 1.07
CC1(C)C(=O)Oc2ccc(OS(C)(=O)=O)cc21 | 1.06
CN(C)c1ccc(N=NS(=O)(=O)[O-])cc1.[Na+] | 1.06
CCOC(=O)Cn1c(=O)sc2cccc(Cl)c21 | 1

System: Bacteroides thetaiotaomicron
Test: as above
Conditions: 20 µM; 24 h
Procedure, shortened: as §1

SMILES | growth AUC
O=C(O)Cc1c(Cl)ccc(Cl)c1Cl | 1
COc1cc(OC)c(Cl)cc1N | 1.01
O=S(Cc1ccc(Cl)cc1)c1ccc(Cl)cc1 (stereo not given) | 0.946
Cc1cc(C)c(C2=C(O)C3(CCCC3)OC2=O)c(C)c1 | 0.986
CN(C)C(=O)c1cccnc1S(N)(=O)=O | 0.988
CCCN(CCOc1c(Cl)cc(Cl)cc1Cl)C(N)=O | 0.961
Cc1nn(C)c(OCC(=O)c2ccccc2)c1C(=O)c1ccc(Cl)cc1Cl | 0.933
CC(C)(C)Nc1nc(N)nc(Cl)n1 | 0.979
COC(=O)c1c(Cl)nn(C)c1S(=O)(=O)NC(=O)Nc1nc(OC)cc(OC)n1 | 0.991
[S] | 1.02
CCCCCCCCc1c(CC)nc2ncnn2c1N | 0.97
Cn1cc(C(=O)Nc2ccccc2-c2cc(F)c(F)c(F)c2)c(C(F)F)n1 | 0.93
CCCOc1nc2ccc(I)cc2c(=O)n1CCC | 0.936
CNc1nc(NC(C)C)nc(SC)n1 | 1.01
CC(C)(C)[C@@H](O)[C@@H](Cc1ccc(Cl)cc1)n1cncn1 (mixture of isomers) | 0.993
Cc1ccc2c(c1)[C@H](Nc1nc(N)nc(C(C)F)n1)[C@@H](C)C2 (stereo not given in full) | 0.975
CCN(CC)c1nc(C)cc(=O)[nH]1 | 0.996
Clc1ccc(C(c2ccccc2Cl)C(Cl)Cl)cc1 (stereo not given) | 0.988
CSc1nc(NC2CC2)nc(NC(C)(C)C)n1 | 0.895
CCc1cccc(C)c1N(C(=O)C(=O)O)[C@@H](C)C(=O)O | 0.999

SMILES | growth AUC
CCNc1nc(NC(C)(C)C)[nH]c(=O)n1 | 0.969
CC(C)N(C(=O)C(=O)O)c1ccccc1 | 1.01
Cc1nn(C)c(F)c1C(=O)Nc1ccccc1C(C)CC(C)C (stereo not given) | 0.968
CC(C)c1cc(Oc2ccccc2)cc(C(C)C)c1NC(=S)NC(C)(C)C | 0.97
CCCCOCCOC(=O)COc1ccc(Cl)cc1Cl | 0.98
CCOC(=O)C(C)Oc1ccc(Oc2nc3ccc(Cl)cc3o2)cc1 (racemic) | 0.971
C/C=C/C(=O)Oc1c(C(C)CCCCCC)cc([N+](=O)[O-])cc1[N+](=O)[O-] (mixture of isomers) | 0.569 (active)
c1ccc2c(c1)Cc1ccccc1-2 | 1
CC(C)(C)C(O)/C(=C\c1ccc(Cl)cc1)n1cncn1 (stereo not given) | 0.958
Oc1ccccc1 | 0.997
Cc1c(Br)c2ccc(F)cc2n1S(=O)(=O)c1ncn(S(=O)(=O)N(C)C)n1 | 1
NC(Cn1cncn1)C(=O)O (stereo not given) | 1
CCCCC(CC)COC(=O)COc1ccc(Cl)cc1C (stereo not given) | 0.987
c1ccc(CNc2ncnc3nc[nH]c23)cc1 | 1.03
CON=C(Cc1cccnc1)c1ccc(Cl)cc1Cl | 0.91
COC(=O)Cc1cccc2ccccc12 | 0.995
CC1(C)C(=O)Oc2ccc(OS(C)(=O)=O)cc21 | 0.988
CN(C)c1ccc(N=NS(=O)(=O)[O-])cc1.[Na+] | 0.955
CCOC(=O)Cn1c(=O)sc2cccc(Cl)c21 | 0.999

System: Bacteroides uniformis
Test: as above
Conditions: 20 µM; 24 h
Procedure, shortened: as §1

SMILES | growth AUC
O=C(O)Cc1c(Cl)ccc(Cl)c1Cl | 0.993
COc1cc(OC)c(Cl)cc1N | 1.01
O=S(Cc1ccc(Cl)cc1)c1ccc(Cl)cc1 (stereo not given) | 0.983
Cc1cc(C)c(C2=C(O)C3(CCCC3)OC2=O)c(C)c1 | 0.989
CN(C)C(=O)c1cccnc1S(N)(=O)=O | 1.04
CCCN(CCOc1c(Cl)cc(Cl)cc1Cl)C(N)=O | 0.894
Cc1nn(C)c(OCC(=O)c2ccccc2)c1C(=O)c1ccc(Cl)cc1Cl | 0.852
CC(C)(C)Nc1nc(N)nc(Cl)n1 | 0.962
COC(=O)c1c(Cl)nn(C)c1S(=O)(=O)NC(=O)Nc1nc(OC)cc(OC)n1 | 1
[S] | 1.06
CCCCCCCCc1c(CC)nc2ncnn2c1N | 0.973
Cn1cc(C(=O)Nc2ccccc2-c2cc(F)c(F)c(F)c2)c(C(F)F)n1 | 0.984
CCCOc1nc2ccc(I)cc2c(=O)n1CCC | 0.95
CNc1nc(NC(C)C)nc(SC)n1 | 0.957
CC(C)(C)[C@@H](O)[C@@H](Cc1ccc(Cl)cc1)n1cncn1 (mixture of isomers) | 0.966
Cc1ccc2c(c1)[C@H](Nc1nc(N)nc(C(C)F)n1)[C@@H](C)C2 (stereo not given in full) | 0.948
CCN(CC)c1nc(C)cc(=O)[nH]1 | 0.961
Clc1ccc(C(c2ccccc2Cl)C(Cl)Cl)cc1 (stereo not given) | 0.943
CSc1nc(NC2CC2)nc(NC(C)(C)C)n1 | 1
CCc1cccc(C)c1N(C(=O)C(=O)O)[C@@H](C)C(=O)O | 0.999

SMILES | growth AUC
CCNc1nc(NC(C)(C)C)[nH]c(=O)n1 | 0.983
CC(C)N(C(=O)C(=O)O)c1ccccc1 | 1.01
Cc1nn(C)c(F)c1C(=O)Nc1ccccc1C(C)CC(C)C (stereo not given) | 0.947
CC(C)c1cc(Oc2ccccc2)cc(C(C)C)c1NC(=S)NC(C)(C)C | 0.998
CCCCOCCOC(=O)COc1ccc(Cl)cc1Cl | 0.93
CCOC(=O)C(C)Oc1ccc(Oc2nc3ccc(Cl)cc3o2)cc1 (racemic) | 0.981
C/C=C/C(=O)Oc1c(C(C)CCCCCC)cc([N+](=O)[O-])cc1[N+](=O)[O-] (mixture of isomers) | 0.448 (active)
c1ccc2c(c1)Cc1ccccc1-2 | 1
CC(C)(C)C(O)/C(=C\c1ccc(Cl)cc1)n1cncn1 (stereo not given) | 0.973
Oc1ccccc1 | 1.03
Cc1c(Br)c2ccc(F)cc2n1S(=O)(=O)c1ncn(S(=O)(=O)N(C)C)n1 | 0.993
NC(Cn1cncn1)C(=O)O (stereo not given) | 0.998
CCCCC(CC)COC(=O)COc1ccc(Cl)cc1C (stereo not given) | 0.943
c1ccc(CNc2ncnc3nc[nH]c23)cc1 | 1.06
CON=C(Cc1cccnc1)c1ccc(Cl)cc1Cl | 0.921
COC(=O)Cc1cccc2ccccc12 | 1
CC1(C)C(=O)Oc2ccc(OS(C)(=O)=O)cc21 | 0.986
CN(C)c1ccc(N=NS(=O)(=O)[O-])cc1.[Na+] | 0.98
CCOC(=O)Cn1c(=O)sc2cccc(Cl)c21 | 0.957
